Laboratory results as given in PubChem BioAssay (EPA / NIEHS).
“And” between values parts separate entries of the source, which are not always exact repeats. Equal entries are not always repeated. Inconclusive results are not listed. More than one record can exist for a structure, and the calls need not agree. The source made the active and inactive calls. Rule for the calls, unless noted: active = hit-call score of the fitted dose curve at least 0.9, where 1 is the maximum; inactive = score below 0.9.

Experiments:
[1] = read-out: Transforming Growth Factor (TGFB1), TGFB1 (gene 7040); test: LTEA_HepaRG_TGFB1: Life Technologies and Expression Analysis (LTEA) Assay for Transforming Growth Factor (TGFB1) Transporter using HepaRG (AID 2283533); details: mRNA level, 48 h; actives raise or lower the signal
How it was run: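 qRT-PCR readout of TGFB1 transcript in HepaRG lysates, normalized to three housekeeping genes; gain or loss of signal fitted relative to 0.5% DMSO vehicle. Exposure: 48 h, 8-point curve from 100 uM, duplicate wells.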

TIMP1, TIMP1 (gene 7076) = test: LTEA_HepaRG_TIMP1: Life Technologies and Expression Analysis (LTEA) Assay for TIMP1 using HepaRG (AID 2283534); details: mRNA level, 48 h; actives raise or lower the signal
How it was run: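 HepaRG, 48 h exposure, 8-pt half-log series from 100 uM in 0.5% DMSO, duplicates; TIMP1 transcript by Fluidigm qRT-PCR, housekeeping-normalized; bidirectional curve fit vs DMSO baseline.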

[2] = read-out: Tumor necrosis factor receptor 1 (TNFRSF1A), TNFRSF1A (gene 7132); test: LTEA_HepaRG_TNFRSF1A: Life Technologies and Expression Analysis (LTEA) Assay for Tumor necrosis factor receptor 1 (TNFRSF1A) using HepaRG (AID 2283535); details: mRNA level, 48 h; actives raise or lower the signal
How it was run: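 HepaRG, 48 h plating then 48 h chemical exposure, serum-free induction media; 8-pt CRC from 100 uM, half-log, 0.5% DMSO vehicle, duplicates. Readout: TaqMan qRT-PCR (Fluidigm), housekeeping-gene normalized; bidirectional fit vs DMSO.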

[3] = read-out: Thyroid Hormone Responsive (THRSP), THRSP (gene 7069); test: LTEA_HepaRG_THRSP: Life Technologies and Expression Analysis (LTEA) Assay for Thyroid Hormone Responsive (THRSP) using HepaRG (AID 2283536); details: mRNA level, 48 h; actives raise or lower the signal
How it was run: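 qRT-PCR read-out (Fluidigm TaqMan), housekeeping-normalized (ACTB/GAPDH/POLR2A). HepaRG, 48 h chemical exposure, 8-pt half-log series from 100 uM in 0.5% DMSO, duplicates. Bidirectional curve fit vs 0.5% DMSO baseline.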

[4] = read-out: Cellular tumor antigen p53 (Homo sapiens) (UniProt P04637); test: LTEA_HepaRG_TP53: Life Technologies and Expression Analysis (LTEA) Assay for Tumor Protein P53 (TP53) using HepaRG (AID 2283537); details: mRNA level, 48 h; actives raise or lower the signal
How it was run: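 TP53 transcript measured by qRT-PCR, normalized to three housekeeping genes, after 48 h treatment of human HepaRG cultures with chemicals from 100 uM downward in half-log steps (0.5% DMSO vehicle, serum-free induction medium). Up- or down-regulation fitted against DMSO.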

[5] = read-out: UDP glucuronosyltransferase (UGT1A1), UGT1A1 (gene 54658); test: LTEA_HepaRG_UGT1A1: Life Technologies and Expression Analysis (LTEA) Assay for UDP glucuronosyltransferase (UGT1A1) using HepaRG (AID 2283538); details: mRNA level, 48 h; actives raise or lower the signal
How it was run: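 HepaRG, 48 h chemical exposure (top 100 uM, half-log 8-pt, 0.5% DMSO vehicle), duplicate wells; qRT-PCR (TaqMan, Fluidigm array) for UGT1A1 mRNA, housekeeping-normalized; bidirectional curve fit vs DMSO baseline.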

[6] = read-out: UDP glucuronosyltransferase (UGT1A6), UGT1A6 (gene 54578); test: LTEA_HepaRG_UGT1A6: Life Technologies and Expression Analysis (LTEA) Assay for UDP glucuronosyltransferase (UGT1A6) using HepaRG (AID 2283539); details: mRNA level, 48 h; actives raise or lower the signal
How it was run: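 qRT-PCR readout of UGT1A6 mRNA (normalized to ACTB/GAPDH/POLR2A) in differentiated HepaRG cells after 48 h chemical exposure; 8 concentrations, top 100 uM, half-log steps, 0.5% DMSO. Bidirectional curve fit relative to DMSO baseline.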

[7] = read-out: X-box binding protein 1 (XBP1), XBP1 (gene 7494); test: LTEA_HepaRG_XBP1: Life Technologies and Expression Analysis (LTEA) Assay for X-box binding protein 1 (XBP1) using HepaRG (AID 2283540); details: mRNA level, 48 h; actives raise or lower the signal
How it was run: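 HepaRG, 48 h exposure, 8-pt half-log CRC top 100 uM, 0.5% DMSO vehicle, duplicates. Readout: TaqMan qRT-PCR of XBP1 mRNA, housekeeping-normalised (ACTB/GAPDH/POLR2A); bidirectional fit vs DMSO baseline.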

[8] = LTEA_HepaRG_LDH_cytotoxicity: Cytotoxicity Assessment in the Life Technologies and Expression Analysis (LTEA) Assay (AID 2283563; active = hit-call score of the fitted dose curve at least 0.9, where 1 is the maximum;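 for AC50: LDH activity released into spent culture medium as a marker of cell death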)
How it was run: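 HepaRG (human liver line), 48 h exposure, 8-pt half-log series from 100 uM, 0.5% DMSO vehicle, duplicates. Read-out: LDH in spent medium. Positive-direction fit vs DMSO baseline.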

[9] = ATG_XTT_Cytotoxicity: Cytotoxicity Assessment in the Attagene TRANS-FACTORIAL HepG2 Assay (AID 2283584; active = hit-call score of the fitted dose curve at least 0.9, where 1 is the maximum;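 for AC50: cells exposed to compound for 24 h before reading; active means loss of viability signal versus DMSO baseline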)
How it was run: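 XTT readout of cell number in transfected HepG2 cells, 24 h post-dosing; DMSO serves as negative control and baseline, with activity taken as loss of viability signal.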

Measured: AC50

Sequence of Cellular tumor antigen p53 (Homo sapiens) (P04637 whole entry, looked up): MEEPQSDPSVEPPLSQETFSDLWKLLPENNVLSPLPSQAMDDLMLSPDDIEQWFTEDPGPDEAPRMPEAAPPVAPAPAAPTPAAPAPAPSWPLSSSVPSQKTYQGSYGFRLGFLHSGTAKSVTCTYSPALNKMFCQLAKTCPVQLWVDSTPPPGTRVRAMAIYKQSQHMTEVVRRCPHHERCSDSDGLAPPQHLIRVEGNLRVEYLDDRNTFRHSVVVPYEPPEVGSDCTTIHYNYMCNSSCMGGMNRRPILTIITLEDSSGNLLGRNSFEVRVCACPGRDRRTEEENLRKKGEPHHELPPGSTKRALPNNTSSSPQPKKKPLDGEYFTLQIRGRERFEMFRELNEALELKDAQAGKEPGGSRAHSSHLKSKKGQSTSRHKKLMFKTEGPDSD

CCCCCCC(C)OC(=O)COc1nc(F)c(Cl)c(N)c1Cl (stereo not given)
inactive: [1] | TIMP1, TIMP1 (gene 7076) | [2] | [3] | [4] | [5] | [6] | [7] | [8]

CCCCOC(=O)[C@@H](C)Oc1ccc(Oc2ccc(C(F)(F)F)cn2)cc1
inactive: [1] | TIMP1, TIMP1 (gene 7076) | [2] | [3] | [4] | [5] | [6] | [7] | [8]

CCN(Cc1c(F)cccc1Cl)c1c([N+](=O)[O-])cc(C(F)(F)F)cc1[N+](=O)[O-]
active: [3] 22.8 µM | [4] 30.3 µM | [5] 7.12 µM
inactive: [1] | TIMP1, TIMP1 (gene 7076) | [2] | [6] | [7] | [8] | [9]

C#CCOC(=O)[C@@H](C)Oc1ccc(Oc2ncc(Cl)cc2F)cc1
inactive: [1] | TIMP1, TIMP1 (gene 7076) | [2] | [3] | [4] | [6] | [7] | [8]
active: [5] 20.2 µM

O=C(O)C1(C(=O)Nc2ccc(Cl)cc2Cl)CC1
active: [3] 78 µM | [6] 79.6 µM | [7] 69.2 µM
inactive: [1] | TIMP1, TIMP1 (gene 7076) | [2] | [4] | [5] | [8]

CCOC(=O)C(C)Oc1ccc(Oc2nc3ccc(Cl)cc3o2)cc1 (stereo not given)
inactive: [1] | TIMP1, TIMP1 (gene 7076) | [2] | [3] | [4] | [5] | [6] | [7] | [8]

CC(C)(C)[C@@H](O)[C@@H](Cc1ccc(Cl)cc1)n1cncn1
active: [3] 32.7 µM | [5] 6.98 µM
inactive: [1] | TIMP1, TIMP1 (gene 7076) | [2] | [4] | [6] | [7] | [8]

COCCO
inactive: [1] | TIMP1, TIMP1 (gene 7076) | [2] | [3] | [4] | [5] | [6] | [7] | [8] | [9]

CC(C)CCCCCCc1ccc(O)cc1
inactive: [1] | TIMP1, TIMP1 (gene 7076) | [2] | [3] | [4] | [5] | [6] | [7] | [8]
active: [9] 50 µM [middle of 4 runs]

CC(=O)S[C@@H]1CC2=CC(=O)CC[C@]2(C)[C@H]2CC[C@@]3(C)[C@@H](CC[C@@]34CCC(=O)O4)[C@H]12
inactive: [1] | TIMP1, TIMP1 (gene 7076) | [2] | [4] | [9]
active: [3] 36.5 µM | [5] 72.2 µM | [6] 50 µM | [7] 50 µM | [8] 79.1 µM

COC(=O)c1ccccc1C(=O)O
inactive: [1] | TIMP1, TIMP1 (gene 7076) | [2] | [3] | [4] | [5] | [6] | [7] | [8]

CCCN(CCC)c1c([N+](=O)[O-])cc(C(F)(F)F)c(N)c1[N+](=O)[O-]
inactive: TIMP1, TIMP1 (gene 7076) | [2] | [4] | [6] | [8]
active: [1] 50 µM | [3] 22.5 µM | [5] 6.48 µM | [7] 28.9 µM

CCSC(=O)N(CC(C)C)CC(C)C
inactive: [1] | TIMP1, TIMP1 (gene 7076) | [2] | [3] | [4] | [5] | [6] | [7] | [8]

CCC(C)OC(=O)N1CCCCC1CCO (stereo not given)
inactive: [1] | TIMP1, TIMP1 (gene 7076) | [2] | [3] | [4] | [6] | [7] | [8]
active: [5] 34.2 µM

CCNc1nc(N)nc(Cl)n1
inactive: [1] | TIMP1, TIMP1 (gene 7076) | [2] | [3] | [4] | [6] | [7] | [8]
active: [5] 1.03 µM

CCCN(CCC)C(=O)SCC
inactive: [1] | TIMP1, TIMP1 (gene 7076) | [2] | [3] | [4] | [5] | [6] | [7] | [8]

C[C@]12CC[C@@H]3c4ccc(O)cc4C[C@@H](CCCCCCCCCS(=O)CCCC(F)(F)C(F)(F)F)[C@H]3[C@@H]1CC[C@@H]2O (stereo not given in full)
active: [1] 0.121 µM | [2] 80.2 nM | [3] 13.7 µM | [4] 0.0628 µM | [5] 26.9 µM | [6] 50 µM | [7] 0.0493 µM
inactive: TIMP1, TIMP1 (gene 7076) | [8] | [9]

O=C(Nc1ccc([N+](=O)[O-])cc1Cl)c1cc(Cl)ccc1O
inactive: [3] | [4]
active: [1] 3.95 µM | TIMP1, TIMP1 (gene 7076) 3.18 µM | [2] 10100 nM | [5] 3.65 µM | [6] 3.63 µM | [7] 1.97 µM | [8] 4.38 µM

OB(O)O
inactive: [1] | TIMP1, TIMP1 (gene 7076) | [2] | [3] | [4] | [5] | [6] | [7] | [8]

CCCOC(=O)c1ccc(C(=O)OCCC)nc1
inactive: [1] | TIMP1, TIMP1 (gene 7076) | [2] | [3] | [4] | [5] | [6] | [7] | [8]

CCCCOC(=O)C(C)Oc1ccc(Oc2ccc(C(F)(F)F)cn2)cc1 (stereo not given)
inactive: [1] | TIMP1, TIMP1 (gene 7076) | [2] | [3] | [4] | [5] | [6] | [7] | [8]

CCOC(=O)NCCOc1ccc(Oc2ccccc2)cc1
inactive: [1] | TIMP1, TIMP1 (gene 7076) | [2] | [5] | [6] | [7]
active: [3] 75.8 µM | [4] 82.8 µM | [8] 82.2 µM

CCCOC(=O)NCCCN(C)C
inactive: [1] | TIMP1, TIMP1 (gene 7076) | [2] | [3] | [4] | [5] | [6] | [7] | [8]

S=C(S)NCCNC(=S)S.[Mn+2].[S-]C([S-])=NCCN=C([S-])[S-].[Zn+2]
active: TIMP1, TIMP1 (gene 7076) 6.38 µM | [2] 1.21 µM and 2.33 µM | [3] 699 nM and 352 nM and 513 nM | [5] 1.25 µM and 1.46 µM and 1.2 µM | [6] 2.12 µM and 1.74 µM | [7] 908 nM and 953 nM | [8] 1.58 µM and 1.57 µM and 1.84 µM
inactive: [1] | TIMP1, TIMP1 (gene 7076) | [2] | [9]

CCOC(=O)COc1cc(-n2ncc(C(F)(F)F)c(C)c2=O)c(F)cc1Cl
inactive: [1] | TIMP1, TIMP1 (gene 7076) | [2] | [3] | [4] | [5] | [6] | [7] | [8]

Cc1nn(C)c(Oc2ccccc2)c1C=NOCc1ccc(C(=O)OC(C)(C)C)cc1
active: [1] 63.2 µM | TIMP1, TIMP1 (gene 7076) 6.47 µM | [3] 3.57 µM | [4] 6.96 µM | [5] 2.29 µM | [6] 1.61 µM | [8] 8.6 µM
inactive: [2] | [7]

COC(=O)CSc1cc(N=c2sc(=O)n3n2CCCC3)c(F)cc1Cl
active: [5] 41.4 µM
inactive: [1] | TIMP1, TIMP1 (gene 7076) | [2] | [3] | [4] | [6] | [7] | [8]
